Measured values as given in the supplement of paper PMC10849652.
About 7,900 targets were measured; listed, in parts, are those with a hit and a random draw of the rest. About 0.6% of all pairs of compound and target were hits. Values without a mark were called inactive.

Experiments:
Assay in all cases: log2 fold change, soluble protein after heating vs DMSO (PISA); higher = thermal stabilisation; K562 cells, 10 uM, 30 min; active = over 0.2 and 3.5 SD of the protein, either way, in both replicates (recomputed)
bafetinib = compound: Cc1ccc(NC(=O)c2ccc(CN3CC[C@H](N(C)C)C3)c(C(F)(F)F)c2)cc1Nc1nccc(-c2cncnc2)n1 [bafetinib]
How it was run: (§1)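 K562 cells at 2×10^6 cells/mL were exposed to 10 μM compound for 30 min, then aliquots were heated for 3 min across 48°C-58°C, pooled, and extracted in PBS containing 0.5% NP-40 at 4°C. The supernatant after 21,000xg for 90 min was taken as soluble protein and measured by TMTpro 16plex LC-MS/MS with channel sums equalised. Thermal stability is reported relative to control samples, with values from duplicates. Fold changes are given on a log2 scale.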

[1] = compound: Cc1cccc(CC(=O)N2CCc3c2ccc(-c2cn(C)c4ncnc(N)c24)c3F)n1
How it was run: as §1

nilotinib = compound: Cc1cn(-c2cc(NC(=O)c3ccc(C)c(Nc4nccc(-c5cccnc5)n4)c3)cc(C(F)(F)F)c2)cn1 [nilotinib]
How it was run: as §1

[2] = compound: Cc1nc(Nc2n[nH]c3c2CN(C(=O)N[C@H](CN(C)C)c2ccccc2)C3(C)C)c2sccc2n1
How it was run: as §1

dasatinib = compound: Cc1nc(Nc2ncc(C(=O)Nc3c(C)cccc3Cl)s2)cc(N2CCN(CCO)CC2)n1 [dasatinib]
How it was run: as §1

[3] = compound: Cc1ncc(-c2ccnc(Nc3ccc(S(C)(=O)=O)cc3)n2)n1C(C)C
How it was run: as §1

[4] = compound: Cn1cc(-c2ccc3c(c2)CCN3C(=O)Cc2cccc(C(F)(F)F)c2)c2c(N)ncnc21
How it was run: as §1

[5] = compound: Cn1cc(-c2ccc3nnc(C(F)(F)c4ccc5ncccc5c4)n3n2)cn1
How it was run: as §1

tipifarnib = compound: Cn1cncc1[C@@](N)(c1ccc(Cl)cc1)c1ccc2c(c1)c(-c1cccc(Cl)c1)cc(=O)n2C [tipifarnib]
How it was run: as §1

mubritinib = compound: FC(F)(F)c1ccc(/C=C/c2nc(COc3ccc(CCCCn4ccnn4)cc3)co2)cc1 [mubritinib]
How it was run: as §1

Chain of UniProt P40763 (P40763 whole entry, looked up): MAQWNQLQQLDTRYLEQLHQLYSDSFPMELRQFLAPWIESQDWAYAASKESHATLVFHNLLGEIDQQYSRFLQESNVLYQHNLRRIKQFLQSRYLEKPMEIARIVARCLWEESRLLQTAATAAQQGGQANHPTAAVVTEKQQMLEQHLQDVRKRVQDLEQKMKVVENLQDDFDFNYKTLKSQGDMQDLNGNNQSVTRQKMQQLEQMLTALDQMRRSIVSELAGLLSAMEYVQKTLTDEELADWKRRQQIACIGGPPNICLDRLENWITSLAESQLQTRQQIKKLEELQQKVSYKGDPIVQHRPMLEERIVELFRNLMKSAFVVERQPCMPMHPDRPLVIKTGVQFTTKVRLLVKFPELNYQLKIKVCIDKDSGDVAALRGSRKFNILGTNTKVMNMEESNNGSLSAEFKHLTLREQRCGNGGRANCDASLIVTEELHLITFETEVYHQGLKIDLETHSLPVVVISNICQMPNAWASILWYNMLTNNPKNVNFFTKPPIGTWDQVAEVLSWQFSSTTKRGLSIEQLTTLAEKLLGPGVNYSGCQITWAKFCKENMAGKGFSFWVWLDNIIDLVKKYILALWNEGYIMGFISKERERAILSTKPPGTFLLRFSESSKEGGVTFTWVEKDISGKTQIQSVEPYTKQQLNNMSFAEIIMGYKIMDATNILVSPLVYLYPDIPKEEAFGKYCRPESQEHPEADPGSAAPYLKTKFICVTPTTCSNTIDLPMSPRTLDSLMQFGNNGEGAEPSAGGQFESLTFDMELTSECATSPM
Chain of UniProt Q9Y5X1 (Q9Y5X1 whole entry, looked up): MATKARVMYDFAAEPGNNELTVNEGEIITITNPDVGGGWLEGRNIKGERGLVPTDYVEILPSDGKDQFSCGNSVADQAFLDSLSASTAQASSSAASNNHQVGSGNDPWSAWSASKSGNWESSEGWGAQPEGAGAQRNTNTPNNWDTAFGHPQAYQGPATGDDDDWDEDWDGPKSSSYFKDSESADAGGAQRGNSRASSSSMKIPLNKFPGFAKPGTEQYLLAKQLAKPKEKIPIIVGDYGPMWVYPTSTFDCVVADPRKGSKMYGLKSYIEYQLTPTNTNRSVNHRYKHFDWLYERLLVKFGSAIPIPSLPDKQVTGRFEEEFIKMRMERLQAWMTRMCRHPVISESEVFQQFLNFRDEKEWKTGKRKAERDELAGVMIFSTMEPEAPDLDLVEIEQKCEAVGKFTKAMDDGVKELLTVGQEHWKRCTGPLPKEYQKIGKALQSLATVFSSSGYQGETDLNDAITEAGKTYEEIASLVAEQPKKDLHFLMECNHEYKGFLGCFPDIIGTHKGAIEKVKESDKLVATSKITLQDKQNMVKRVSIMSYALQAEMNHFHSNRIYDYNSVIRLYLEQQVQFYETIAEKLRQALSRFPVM
Chain of UniProt Q9UP52 (Q9UP52 whole entry, looked up): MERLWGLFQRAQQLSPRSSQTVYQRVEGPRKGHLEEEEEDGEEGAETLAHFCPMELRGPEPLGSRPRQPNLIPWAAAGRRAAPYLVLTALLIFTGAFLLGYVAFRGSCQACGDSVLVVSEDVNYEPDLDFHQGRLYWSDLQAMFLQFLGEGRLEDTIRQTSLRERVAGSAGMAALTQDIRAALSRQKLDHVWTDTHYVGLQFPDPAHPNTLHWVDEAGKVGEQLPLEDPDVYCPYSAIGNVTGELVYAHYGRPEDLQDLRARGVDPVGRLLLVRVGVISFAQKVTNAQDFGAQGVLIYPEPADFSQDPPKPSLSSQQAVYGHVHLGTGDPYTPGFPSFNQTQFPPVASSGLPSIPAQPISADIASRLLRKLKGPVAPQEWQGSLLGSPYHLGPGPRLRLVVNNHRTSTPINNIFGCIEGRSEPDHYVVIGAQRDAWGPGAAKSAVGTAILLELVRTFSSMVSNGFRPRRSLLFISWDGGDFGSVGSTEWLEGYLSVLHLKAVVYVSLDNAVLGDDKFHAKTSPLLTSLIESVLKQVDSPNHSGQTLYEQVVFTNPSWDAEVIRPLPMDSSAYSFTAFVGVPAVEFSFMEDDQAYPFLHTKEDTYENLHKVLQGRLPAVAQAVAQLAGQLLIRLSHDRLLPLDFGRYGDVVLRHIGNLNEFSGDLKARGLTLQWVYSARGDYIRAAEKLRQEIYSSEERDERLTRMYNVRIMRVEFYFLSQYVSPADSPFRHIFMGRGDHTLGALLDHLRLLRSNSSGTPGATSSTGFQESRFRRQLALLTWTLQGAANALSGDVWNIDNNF
Chain of UniProt Q92609 (Q92609 whole entry, looked up): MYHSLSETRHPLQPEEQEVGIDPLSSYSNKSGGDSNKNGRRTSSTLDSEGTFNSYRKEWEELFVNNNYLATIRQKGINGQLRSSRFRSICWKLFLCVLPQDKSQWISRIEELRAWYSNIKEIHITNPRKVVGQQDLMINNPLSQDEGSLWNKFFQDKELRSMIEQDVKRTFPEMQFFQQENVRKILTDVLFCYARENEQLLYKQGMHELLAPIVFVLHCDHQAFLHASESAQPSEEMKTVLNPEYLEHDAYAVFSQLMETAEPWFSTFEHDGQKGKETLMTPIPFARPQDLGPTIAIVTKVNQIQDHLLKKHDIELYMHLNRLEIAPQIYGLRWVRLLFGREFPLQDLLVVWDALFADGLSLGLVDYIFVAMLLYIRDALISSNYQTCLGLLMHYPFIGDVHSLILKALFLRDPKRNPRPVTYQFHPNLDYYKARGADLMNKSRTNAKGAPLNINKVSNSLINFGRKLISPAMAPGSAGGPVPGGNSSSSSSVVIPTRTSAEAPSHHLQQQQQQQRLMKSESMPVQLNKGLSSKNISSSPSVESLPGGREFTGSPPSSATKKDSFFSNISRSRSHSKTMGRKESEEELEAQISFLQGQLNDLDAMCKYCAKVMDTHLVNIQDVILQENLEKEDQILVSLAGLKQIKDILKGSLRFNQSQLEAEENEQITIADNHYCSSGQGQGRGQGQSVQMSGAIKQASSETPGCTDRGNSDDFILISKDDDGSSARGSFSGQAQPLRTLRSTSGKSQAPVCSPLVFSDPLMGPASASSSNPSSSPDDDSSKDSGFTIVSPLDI
Chain of UniProt Q15582 (Q15582 whole entry, looked up): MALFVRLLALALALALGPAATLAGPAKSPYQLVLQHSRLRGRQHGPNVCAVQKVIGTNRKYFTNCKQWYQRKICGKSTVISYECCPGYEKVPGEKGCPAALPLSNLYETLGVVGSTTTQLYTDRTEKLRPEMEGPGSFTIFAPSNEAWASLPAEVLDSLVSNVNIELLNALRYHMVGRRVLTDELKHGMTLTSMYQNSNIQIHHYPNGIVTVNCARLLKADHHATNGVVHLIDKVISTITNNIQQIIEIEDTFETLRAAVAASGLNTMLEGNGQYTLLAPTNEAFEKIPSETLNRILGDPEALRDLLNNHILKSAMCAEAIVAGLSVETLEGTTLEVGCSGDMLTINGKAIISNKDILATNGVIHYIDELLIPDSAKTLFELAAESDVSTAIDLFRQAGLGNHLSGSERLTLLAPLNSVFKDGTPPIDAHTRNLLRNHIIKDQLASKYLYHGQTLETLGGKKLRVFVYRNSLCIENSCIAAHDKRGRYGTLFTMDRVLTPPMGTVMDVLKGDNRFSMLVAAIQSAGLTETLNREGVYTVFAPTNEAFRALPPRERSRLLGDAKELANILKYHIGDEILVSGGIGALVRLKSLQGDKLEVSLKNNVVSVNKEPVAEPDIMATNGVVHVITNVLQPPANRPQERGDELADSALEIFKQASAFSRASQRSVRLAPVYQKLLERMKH
Chain of UniProt O95772 (O95772 whole entry, looked up): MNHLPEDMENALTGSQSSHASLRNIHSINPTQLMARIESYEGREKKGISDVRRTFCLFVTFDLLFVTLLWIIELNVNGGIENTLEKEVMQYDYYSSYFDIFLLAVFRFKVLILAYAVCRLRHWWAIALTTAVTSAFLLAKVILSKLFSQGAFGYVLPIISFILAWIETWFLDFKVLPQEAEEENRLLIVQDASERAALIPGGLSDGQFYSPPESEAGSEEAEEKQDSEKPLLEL
Chain of UniProt Q08945 (Q08945 whole entry, looked up): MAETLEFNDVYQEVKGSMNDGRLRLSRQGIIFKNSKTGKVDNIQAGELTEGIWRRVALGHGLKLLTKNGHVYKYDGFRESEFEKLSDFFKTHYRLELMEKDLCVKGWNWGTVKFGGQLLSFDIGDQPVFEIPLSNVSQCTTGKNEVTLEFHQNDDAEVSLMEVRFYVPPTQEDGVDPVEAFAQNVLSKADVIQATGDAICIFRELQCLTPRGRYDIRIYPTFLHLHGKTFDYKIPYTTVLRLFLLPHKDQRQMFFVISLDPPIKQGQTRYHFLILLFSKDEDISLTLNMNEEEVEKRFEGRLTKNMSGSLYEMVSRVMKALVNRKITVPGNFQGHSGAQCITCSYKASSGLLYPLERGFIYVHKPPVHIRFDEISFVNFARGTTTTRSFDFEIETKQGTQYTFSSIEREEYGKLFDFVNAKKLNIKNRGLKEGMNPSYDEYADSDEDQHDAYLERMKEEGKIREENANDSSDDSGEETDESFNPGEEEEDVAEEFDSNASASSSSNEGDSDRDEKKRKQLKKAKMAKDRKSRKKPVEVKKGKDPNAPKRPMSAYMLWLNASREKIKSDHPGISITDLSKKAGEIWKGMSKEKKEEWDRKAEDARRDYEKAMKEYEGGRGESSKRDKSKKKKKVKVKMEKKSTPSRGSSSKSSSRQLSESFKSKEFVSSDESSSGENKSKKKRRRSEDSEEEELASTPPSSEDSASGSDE
Chain of UniProt Q01130 (Q01130 whole entry, looked up): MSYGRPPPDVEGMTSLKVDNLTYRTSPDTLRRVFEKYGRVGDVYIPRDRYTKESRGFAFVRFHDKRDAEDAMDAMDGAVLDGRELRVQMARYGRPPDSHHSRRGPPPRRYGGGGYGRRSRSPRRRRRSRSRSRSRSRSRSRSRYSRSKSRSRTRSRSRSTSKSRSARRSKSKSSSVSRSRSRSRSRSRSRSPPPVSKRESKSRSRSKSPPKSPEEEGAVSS

Target	log2 fold change (bafetinib)	log2 fold change [1]	log2 fold change (nilotinib)	log2 fold change [2]	log2 fold change (dasatinib)	log2 fold change [3]	log2 fold change [4]	log2 fold change [5]	log2 fold change (tipifarnib)	log2 fold change (mubritinib)
TIMM44 (UniProt O43615)	-0.355 (active)	0.045	-0.062	-0.066	-0.192	0.006	0.026	-0.002	-0.054	0.001
TACC2 (UniProt O95359)	-0.044	0.011	0.027	0.073	0.059	0.008	-0.001	-0.003	0.029	-0.006
SP100 isoform 4 (UniProt P23497)	-0.047	-0.056	-0.02	-0.061	-0.054	-0.057	0.02	0.026	-0.087	0.043
STAM2 (UniProt O75886)	-0.067	0.014	0.007	-0.077	0.044	-0.008	0.016	0.009	-0.012	0.019
STARD3NL (UniProt O95772)	0.011	-0.008	-0.007	0.027	0.075	-0.001	-0.048	0.025	-0.064	-0.006
STAT3 (UniProt P40763)	-0.015	-0.003	-0.097	-0.216	-0.141	0.026	-0.027	0.013	-0.172	0.024
SMAD9 (UniProt O15198)	-0.102	-0.226	-0.113	0.004	-0.077	-0.114	0.058	0.015	-0.069	-0.067
TBC1D5 isoform 2 (UniProt Q92609)	-0.126	0.017	-0.076	-0.052	-0.232	0.007	-0.067	-0.005	-0.177	-0.017
SSRP1 (UniProt Q08945)	0.007	0.015	-0.025	-0.175	-0.059	-0.075	0.03	-0.033	0	0.009
SRRM2 (UniProt Q9UQ35)	0.068	0.044	0.02	-0.936 (active)	0.079	-0.261	0.048	0.022	0.077	0.035
TFR2 (UniProt Q9UP52)	-0.226 (active)	-0.012	0.012	-0.074	0.006	-0.026	-0.019	0.054	0.025	0.041
SRSF2 (UniProt Q01130)	0.02	-0.062	0.007	-0.541 (active)	0.074	0.034	-0.058	0	0.085	-0.011
SNX9 (UniProt Q9Y5X1)	-0.015	0.03	-0.06	-0.064	-0.131	0.006	-0.023	-0.008	-0.013	0.009
TGFBI (UniProt Q15582)	-0.241	0.148	-0.099	0.054	-0.04	0.167	0.197	0.098	-0.063	-0.02
